# Measured values published in PubChem BioAssay AID485346 (Sanford-Burnham Center for Chemical Genomics, 2010).
# The campaign covered roughly 330,000 compounds. About 10,000 (3%) were called active. The sample as a whole holds a higher share of actives than the screen did. A number with no mark means an inactive call.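 The calls were made as follows: active = inhibition of at least 50% at 8 µM in the primary screen; inactive = the rest.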
# Biological target: Protein Mdm4 (Homo sapiens) + E3 ubiquitin-protein ligase Mdm2 (Homo sapiens) (UniProt O15151+Q00987)
# Test: disruptors of Mdm2/MdmX RING complex – cell-based, luminescence, split luciferase, SaOS-2, uHTS, primary screen (AID 485346)
# Details: SaOS-2 split-luciferase Mdm2/MdmX complementation, at 8 µM, active compounds read high
# Sequence of Protein Mdm4 (Homo sapiens) + E3 ubiquitin-protein ligase Mdm2 (Homo sapiens) (O15151 whole entry, looked up): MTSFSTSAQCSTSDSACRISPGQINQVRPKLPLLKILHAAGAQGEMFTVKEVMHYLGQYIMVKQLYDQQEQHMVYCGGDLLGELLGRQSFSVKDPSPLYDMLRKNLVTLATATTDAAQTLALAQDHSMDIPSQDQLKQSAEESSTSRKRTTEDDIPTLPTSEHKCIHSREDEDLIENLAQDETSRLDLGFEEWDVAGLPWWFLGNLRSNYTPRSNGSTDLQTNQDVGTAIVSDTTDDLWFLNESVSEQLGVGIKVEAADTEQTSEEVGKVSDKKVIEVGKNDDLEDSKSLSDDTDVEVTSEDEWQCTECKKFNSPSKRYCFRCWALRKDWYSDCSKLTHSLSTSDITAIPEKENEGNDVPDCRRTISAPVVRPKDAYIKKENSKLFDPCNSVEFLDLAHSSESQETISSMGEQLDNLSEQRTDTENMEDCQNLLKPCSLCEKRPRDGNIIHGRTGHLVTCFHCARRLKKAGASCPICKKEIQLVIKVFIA
# Sequence of Protein Mdm4 (Homo sapiens) + E3 ubiquitin-protein ligase Mdm2 (Homo sapiens) (Q00987 whole entry, looked up): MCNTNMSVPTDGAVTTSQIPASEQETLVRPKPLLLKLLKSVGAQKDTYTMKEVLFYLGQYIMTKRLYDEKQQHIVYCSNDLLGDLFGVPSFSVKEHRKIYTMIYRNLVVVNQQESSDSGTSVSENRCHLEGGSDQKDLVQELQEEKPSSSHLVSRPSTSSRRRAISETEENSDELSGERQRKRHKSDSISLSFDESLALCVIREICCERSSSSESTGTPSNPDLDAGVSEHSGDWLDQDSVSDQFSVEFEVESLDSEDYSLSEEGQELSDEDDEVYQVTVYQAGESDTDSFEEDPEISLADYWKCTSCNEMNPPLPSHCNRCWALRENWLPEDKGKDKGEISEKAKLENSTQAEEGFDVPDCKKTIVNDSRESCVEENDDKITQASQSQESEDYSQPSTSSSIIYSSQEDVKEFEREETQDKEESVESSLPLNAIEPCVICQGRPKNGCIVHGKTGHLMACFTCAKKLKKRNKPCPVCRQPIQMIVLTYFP
row,Structure (SMILES),inhibition
1,O=C(CCCN1C(=O)/C(=C\c2ccco2)SC1=S)Nc1cccc2ccccc12,86.5% (active)
2,COC(=O)C1=C(C(=O)OC)[C@@H]2N(C)c3ccccc3[C@@]23C[C@@H](C(=O)OC)N(C(=O)c2ccco2)C3=N1,30%
3,COc1ccc(Nc2oc(-c3ccccc3Cl)nc2C#N)cc1,59.3% (active)
4,Cc1nc2nc(SCC(=O)Nc3cccc(F)c3)[nH]c2cc1Br,23.9%
5,O=C(COC(=O)/C=C/c1cn(-c2ccccc2)nc1-c1cccnc1)Nc1ccc(Cl)cc1Cl,61.3% (active)
6,COc1ccc(S(=O)(=O)N2CCN(c3cnccn3)CC2)cc1,13.5%
7,CC(=O)Nc1ccc(S(=O)(=O)Nc2ccc(N3CCOCC3)c(F)c2)cc1,-7.04%
8,CN(C)CCCN(C(=O)c1ccc(S(=O)(=O)N2CCCCCC2)cc1)c1nc2ccc(Br)cc2s1,70.8% (active)
9,O=C(CN1C(=O)c2ccccc2S1(=O)=O)N1CCc2ccccc21,68% (active)
10,O=C(NCC1(N2CCCCC2)CCCCC1)c1ccc(NS(=O)(=O)c2ccc(F)cc2)cc1,8.39%
11,CCOc1ccc(/C=C2\SC(=S)N(NC(=O)c3ccncc3)C2=O)cc1OC,-7.45%
12,COc1ccccc1C(=O)Nc1ccc(C)c(S(=O)(=O)N2CCCCC2)c1,15%
13,CC(O)CN(Cc1ccc(Cl)cc1)CC(C)O (stereo not drawn),14.3%
14,CCOC(=O)c1ccc(NC(=O)c2cc(=O)[nH]c3ccccc23)cc1,23%
15,COCC1CCCN(C(=O)c2ccc3oc(C(C)C)nc3c2)C1 (stereo not drawn),28.6%
16,COc1ccc(CNC(=O)C[C@H]2C[C@H](C(=O)N3CCOCC3)[C@@]3(C)c4[nH]c5cc(CCC(=O)N(C)C)ccc5c4CCN3C2=O)cc1OC,49.5%
17,CC1=NN(c2cccc(Cl)c2)C(=O)C12CC(C)=C(C)CS2 (stereo not drawn),6.51%
18,O=C1CC(Cc2ccc(Cl)cc2)C(=O)N1c1cc(Cl)ccn1 (stereo not drawn),-4.34%
19,Cc1cccc(C(=O)Nc2ccc(Oc3cnccn3)cc2)c1,-15.7%
20,CCOc1ccc(C(=O)CCC(=O)Nc2ccncc2)cc1,13.9%
21,O=C1CN(c2nc(-c3ccccc3)c3cc(Br)ccc3n2)c2ccccc2N1,66.1% (active)
22,COc1cc(/C=C/C(=O)OCC(=O)NCCCc2ccccc2)ccc1O,-15.8%
23,CCCn1c(O)c(CN2CCCC(C)C2)c(C)c(C#N)c1=O (stereo not drawn),-48.3%
24,CC(CNC(=O)c1ccc(N)cc1)NC(=O)c1ccc(N)cc1 (stereo not drawn),-17.5%
25,O=C(NC1CCCC1)C1CCN(C(=O)Nc2cccc(Cl)c2)CC1,-30.9%
26,COCCCNC(=S)N(CCN(C)C)Cc1cc2cc3c(cc2[nH]c1=O)OCCO3,-4.07%
27,O=C(Nc1nc(-c2ccco2)c(-c2ccco2)s1)c1ccco1,27%
28,Nc1nc(COC(=O)CCC(=O)c2ccc(Cl)cc2)nc(Nc2ccccc2)n1,-9.75%
